Sampled rows, rich in hits. Any-hit rate of the full collection: about 2.7%.
ClpP mod: qHTS Assay for Activators of ClpP; ATP-dependent Clp protease proteolytic subunit (Bacillus subtilis (strain 168)), P80244; purified B. subtilis ClpP, FRET peptide cleavage, 20 min; Potency, µM (highest dose often 57.5 µM), inactives show at the top dose activity change, negative = active; 340,000 compounds, 1.9% hits; AID 651965, 2013; active means well fitted falling curve with a large enough effect; inconclusive means small, poorly fitted or top-dose-only effect; inactive means no such curve, though single readings can be large or run the other way; further: potency means the concentration at half of the fitted maximal effect; the source files actives as falling curves though it sought activators and does not explain the sign; nearly all actives have a fitted effect of over 65% in size
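Buffer: 100 mM Tris/HCl pH8, 100 mM KCl, 0.05% low protease BSA, 2.5% glycerol, 0.01% Tween-20. ClpP 10 microg/mL final; 20 min RT; delta FRET normalized to ADEP and DMSO controls.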
gsp ag: agonists of gsp mutant (McCune-Albright syndrome); Potency, µM (highest dose often 76.9 µM), for the others: at the top dose activation (cAMP increase), hits mostly activators; 340,000 compounds, 0.13% hits; gsp mutant cells, cAMP HTRF, 30 min; AID 624287; active means well fitted activation curve with a large enough effect; inconclusive means small, poorly fitted or top-dose-only effect, or another doubt; inactive means no such curve, though single readings can be large or run the other way; cell line not stated here;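 further: phosphodiesterase inhibitor Ro 20-1724 added with compounds to block cAMP breakdown; potency means the concentration at half of the fitted maximal effect; nearly all actives have a fitted effect of over 60% in size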
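Cells in DMEM/10% FBS with G418 were pretreated with compounds in DMSO plus […] (300 uM stock) for 30 min at 37C. cAMP was measured by HTRF (cAMP-d2 plus anti-cAMP antibody-K) after 30 min at room temperature.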
pAkt inh: blocks phosphorylation of Akt; activity change, % for hits at 50 µM; 360,000 compounds, 0.32% hits; Neuro2A IGF-stimulated pAkt S473 HTRF, 20 min; stronger effect = lower value; in the data active means activity change below about -80%; inconclusive means mostly about -51% to -80%; further: on the % scale 0 is the no-effect control and ±100 the full control effect
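Neuro2A cells (4,500/well, DMEM with 0.5% FBS) were treated with compound at a single 50 µM final concentration, stimulated with 6 nM IGF for 20 min at 37 °C, and lysed. Phospho-Akt Ser473 was read by HTRF as 665/615 ratio ×10^4.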
RXFP1 ag: RXFP1 (human) receptor agonism; Q9HBX9; HEK293T-RXFP1 cAMP TR-FRET, 30 min; response scale: percent of porcine relaxin response, buffer zero; Potency, µM (series often up to 57.5 µM), for the others: at the top dose activation, most hits filed as activators; 370,000 compounds, 0.3% hits; active means well fitted activation curve with a large enough effect; inconclusive means small, poorly fitted or top-dose-only effect; further: potency means the concentration at half of the fitted maximal effect; on the % scale 0 is the no-effect control and ±100 the full control effect; nearly all actives have a fitted effect of over 60% in size
Target sequence (Q9HBX9 whole entry, looked up): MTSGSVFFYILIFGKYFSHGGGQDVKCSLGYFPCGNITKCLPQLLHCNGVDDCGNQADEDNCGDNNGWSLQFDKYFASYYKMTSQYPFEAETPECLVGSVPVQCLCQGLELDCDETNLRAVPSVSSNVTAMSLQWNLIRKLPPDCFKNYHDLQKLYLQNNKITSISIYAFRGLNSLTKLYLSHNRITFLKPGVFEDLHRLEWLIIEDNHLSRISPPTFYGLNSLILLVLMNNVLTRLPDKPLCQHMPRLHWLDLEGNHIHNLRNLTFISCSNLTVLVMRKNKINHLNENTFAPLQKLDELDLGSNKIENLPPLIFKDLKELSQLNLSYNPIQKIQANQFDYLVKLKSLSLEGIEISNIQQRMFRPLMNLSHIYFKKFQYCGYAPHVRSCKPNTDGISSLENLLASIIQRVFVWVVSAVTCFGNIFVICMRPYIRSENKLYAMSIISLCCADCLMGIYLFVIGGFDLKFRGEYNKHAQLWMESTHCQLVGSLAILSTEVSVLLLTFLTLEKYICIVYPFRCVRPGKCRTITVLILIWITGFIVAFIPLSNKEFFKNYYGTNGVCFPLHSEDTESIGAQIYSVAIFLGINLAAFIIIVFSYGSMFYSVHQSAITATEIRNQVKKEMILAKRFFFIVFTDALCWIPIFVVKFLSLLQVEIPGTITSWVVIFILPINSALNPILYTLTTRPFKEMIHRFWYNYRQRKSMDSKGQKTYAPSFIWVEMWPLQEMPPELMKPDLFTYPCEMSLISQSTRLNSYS
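Agonist response is measured as cAMP accumulation in an RXFP1-transfected HEK293T line under PDE4 inhibition. Values are scaled between buffer-only and 29 nM porcine relaxin, and EC50s come from standard Hill equation fits.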
RXFP1 antagonist: blocks the human relaxin receptor RXFP1; HEK293-RXFP1, relaxin-stimulated cAMP HTRF, 30 min; stronger effect = lower value; activity change, negative = inhibition, % at 57.5 µM; 350,000 compounds, 0.59% hits; AID 1259400;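 active means activity change of -60% or lower, but not beyond a set lower limit; inconclusive means change between -60% and -40%, or beyond the set limit; inactive means change above -40%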; further: on the % scale 0 is the no-effect control and ±100 the full control effect
gsp antagonist: gsp mutant antagonism; gsp-mutant cells, cAMP HTRF, 30 min; Potency, µM (titrated, usually from 76.9 µM), for the others: at the top dose activity change, negative = inhibition, hits mostly inhibitors; 340,000 compounds, 0.4% hits; AID 624288; calls by dose curve; cell line not stated here;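 further: intracellular cAMP measured with PDE inhibitor Ro 20-1724 present during compound exposure; potency means the concentration at half of the fitted maximal effect; on the % scale 0 is the no-effect control and ±100 the full control effect; nearly all actives have a fitted effect of over 65% in size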
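Cells in G418 medium, seeded 16-24 h, 37C; buffer exchange to DPBS + 1 mM CaCl2, 0.5 mM MgCl2, 0.05% BSA; cpds in DMSO + […] (300 uM stock), 30 min 37C; HTRF cAMP detection.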
* = called active by the depositor; i = inactive; ? = inconclusive; . = no result shown; [ ] = another dose, or the depositor's remark.

SMILES | ClpP mod | gsp ag | pAkt inh | RXFP1 ag | RXFP1 antagonist | gsp antagonist
Cc1ccccc1OCC(=O)NCC(=O)OCc1ccc2ccccc2c1 | 3.1% | . | . | . | . | .
N#CC(=C=[N-])C1=C(C#N)C(c2ccccc2F)C([n+]2ccccc2)C(O)(C2CC2)N1 (configuration not stated) | -3.1% | 18.4% | i | 25.1µM* | 32.8 | 6.7%
CN1Cc2cc(C(=O)N3CCC(C4CCNCC4)CC3)ccc2NC(CC(=O)O)C1=O (configuration not stated) | . | . | . | . | -3.7 | .
CN(C)c1cccc2c1c(NC(=O)c1ccc(Cl)cc1)nn2C | . | -10.3% | i | -2.5% | -12.2 | -10.7%
Cc1noc(C)c1NC(=O)N(C)C[C@@H]1Oc2cc(Br)ccc2S(=O)(=O)N([C@H](C)CO)C[C@@H]1C | -2.7% | -98.8% | i | . | -2.3 | .
CN(C)S(=O)(=O)c1ccc(C(=O)OCC(=O)Nc2cccnc2Cl)cc1 | 0.9% | 11.4%[15.4 µM] | i | 14.1µM* | 19.7 | -0.6%
S=c1[nH]nc(-c2ccccc2)o1 | -2.0% | ? | i | ? | 3.3 | -0.4%
C1=C\CCC2(OCCO2)C2(CC/1)OCCO2 | -0.1% | 22.5% | i | . | 1.4 | .
CCOC(=O)CN1C(c2ccccc2O)Nc2ccc(Br)cc2C1c1ccccc1 (configuration not stated) | -0.1% | -18.5%[15.4 µM] | i | 0.2% | -72.5* | 4.3%
CCOC(=O)c1c(NC(=O)c2ccccc2C)sc2c1CC(C)(C)OC2 | ? | -20.6% | i | 2.7% | -9.3 | -14.8%
CC(=O)Nc1cc(-c2ccc(C(=O)N3CCOCC3)cc2)cn2c(-c3ccccc3)cnc12 | 25.1µM* | . | i | . | . | .
N#Cc1c(C(F)(F)F)cc(-c2ccc(F)cc2)nc1SCC(=O)O | . | 14.7%[15.4 µM] | i | 0.4% | -9.6 | -80.8%
CCC(=O)N1CCC1(C)C(=O)Nc1cc(-c2ccccc2)nn1C (configuration not stated) | -1.1% | . | i | . | . | .
O=S(=O)(Nc1cccc(-c2ccc(N3CCCCCC3)nn2)c1)c1ccc(C(F)(F)F)cc1 | -2.1% | 0.4% | i | 0.6% | -68.0* | ?
O=c1oc2cc(O)ccc2cc1-c1nc2c(s1)CCc1ccccc1-2 | 20µM* | ? | i | 5.8% | 4.4 | 13.7%
COc1ccc(CN(Cc2ccccc2)C(=O)c2ccco2)cc1COc1ccc(NC(C)=O)cc1 | -0.1% | . | . | . | . | .
O=C(OCc1nc2ccccc2[nH]1)C12CC3CC(CC(C3)C1)C2 | -1.4% | 10.6% | i | 2.1% | 3.7 | 35.5µM*
Cc1ccc2c(c1)nnn2C1CCN(S(=O)(=O)c2cccc(S(=O)(=O)N(C)C)c2)CC1 | 1.4% | 18.3% | i | -0.3% | 0.8 | 25.1µM*
CCOC(=O)C1CCN(c2ncnc3c2[nH]c2cccc(OC)c23)CC1 | 8.8% | -43.6% | i | -0.5% | -19.7 | 8.7%
Nc1c(S(=O)(=O)c2cccs2)c2nc3ccccc3nc2n1Cc1cccs1 | 31.6µM* | -25.3% | . | 2.6% | 2.3 | 6.9%
COC(=O)c1sc(NC(=O)c2c(F)cccc2F)c(C#N)c1C | -1.1% | -27.9% | i | 1.5% | 1.1 | -26.6%
O=C(CN1C(=O)c2ccc(Br)cc2C1=O)NCC1CCCO1 (configuration not stated) | -5.7% | 7.08µM* | i | ? | 11.2 | 13.1%
CSc1ccccc1OCc1cc(C(=O)NCCc2nc(C)cc(C)n2)no1 | -0.4% | -76.8% | i | 2.3% | 12.4 | 4.0%
COC(=O)C(C)Sc1ncnc2c1c(-c1ccccc1)cn2-c1ccc(OC)cc1 (configuration not stated) | ? | 10.2% | i | 0.9% | -1.7 | -10.6%
Cc1c(NC(=O)c2ccc(OC(C)C)cc2)cccc1-c1nc2ncccc2o1 | -21.1% | . | . | 0.7% | -15.7 | .
SMILES | ClpP mod | gsp ag | pAkt inh | RXFP1 ag | RXFP1 antagonist | gsp antagonist
Cc1cccc(NC(=O)c2cc3c([nH]c4ccccc43)c(C)n2)c1C | -15.2% | -3.2%[15.4 µM] | i | 0.2% | -11.9 | 12.5%
COC(=O)N1CCCCC1c1cc(C(=O)NCc2cccnc2)no1 (configuration not stated) | 0.2% | . | i | . | . | .
CCOc1ccc2c(c1)C(C)=CC(C)(C)N2C(=O)Nc1ccccc1F | 28.2µM* | -22.9% | i | 1.8% | . | 6.3%
Clc1ccc(-n2nnnc2-c2cnc(-c3ccncc3)nc2-c2cccs2)cc1 | -6.7% | 5.5% | i | -3.6% | -10.2 | -13.3%
COC(=O)CSc1nc(N2CCOCC2)c2c(c1C#N)CC(C)(C)OC2 | . | 3.5% | i | -3.3% | -9.7 | -11.0%
CC1=C(C(=O)Nc2cc(C(=O)N3CCN(c4cccc(C)c4C)CC3)ccc2C)SCCO1 | -0.3% | 12.8% | i | 0.1% | ? | 50.1µM*
CN(CC(=O)N1CCN(Cc2ccccc2)CC1)C(=O)Cc1ccc(Cl)c(Cl)c1 | . | -7.2% | i | . | 6.5 | -3.5%
CCCN1CCN(C(=O)c2cc3c(s2)-c2ccccc2OC3)CC1 | 4.0% | 20.5% | i | 17.8µM* | . | 11.8%
N=C1/C(=C/c2cccs2)C(=O)N=C2SN=C(SCc3ccccc3)N12 | -0.8% | 16.5% | i | 2.4% | -9.9 | 31.6µM*
CCOc1ccc(NC(=O)Cn2cc(C(=O)c3ccc(CC)cc3)c(=O)c3ccc(C)nc32)cc1 | -0.7% | . | . | 26.1% | -1.8 | .
Cc1ccccc1OCc1nnc(SCC(=O)Nc2ccc3c(c2)oc2ccccc23)n1C | 14.1µM* | -8.1% | -99.7%* | -2.8% | -3.6 | 2.7%
Cc1ccc2c(c1)nnn2C1CCN(S(=O)(=O)c2ccc3ccccc3c2)CC1 | -8.7% | -29.4% | i | 0.8% | -12.1 | -11.2%
C(=N\Nc1nc(N2CCOCC2)nc(N2CCOCC2)n1)/c1ccncc1 | . | 3.4%[15.4 µM] | i | 0.8% | -14.8 | -0.8%
CCCNC(=O)c1c(N)n(-c2cccc(OC)c2)c2nc3ccccc3nc12 | 20µM* | 25.0% | i | 5.8% | -7.7 | ?
COC(=O)c1ccc(-c2ccco2)n1Cc1cc(C)ccc1C | 31.6µM* | -28.1% | i | -0.5% | -8.4 | -19.5%
O=c1c2ccsc2ncn1Cc1cccc(C(F)(F)F)c1 | 0.3% | 12.6µM* | i | 2.7% | 16.3 | -1.8%
CCOc1ccc(OCC)c(-n2cnnn2)c1 | -3.4% | . | . | 0.7% | -2.2 | .
COc1ccc(-n2ncc3c(NCC(C)C)ncnc32)cc1 | 31.6µM* | 26.5% | i | 0.5% | -9.5 | -4.7%
C/C(=N\NC(=O)c1ccc(Br)cc1)c1ccccc1 | 2.1% | 15.0% | -111.2%* | -0.6% | -4.2 | 12.2%
COc1ccc(C2C(C#N)=C(SCC(=O)Nc3ccc(C)cc3)NC3=C2C(=O)CC(C)(C)C3)cc1 (configuration not stated) | 22.4µM* | 12.7% | i | 4.0% | 0.6 | -16.0%
